{"source": "PubChem BioAssay (EPA / NIEHS)", "note": "The source holds several records for some structures; these can differ, active in one and inactive in another. Calls of active or inactive are those of the source. How the source made its calls: active means hit-call score of the fitted dose curve at least 0.9, where 1 is the maximum; inactive means score below 0.9."}
{"test": "BSK_BT_PBMCCytotoxicity: PBMC Cytotoxicity Assessment in the BioMAP Diversity Plus: BT Assay (AID 2284225);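 further: PBMC viability measured by Alamar Blue dye reduction fluorescence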", "settings": "primary human B cells with PBMC", "how_it_was_run": "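PBMC (75,000/well) pretreated with compound 1 h, then activated with SEB and TSST-1 (20 ng/mL each final), incubated 90 h; Alamar Blue added 6 h, fluorescence read at 546/580 nm. Fitted relative to DMSO.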"}
{"compound": "CC(=O)CCC=C(C)CCC=C(C)C", "outcome": "inactive"}
{"compound": "O=C1OC2(c3ccc(O)cc3Oc3cc(O)ccc32)c2ccccc21", "outcome": "inactive"}
{"compound": "CCOC(=O)C=Cc1ccccc1", "outcome": "inactive"}
{"compound": "CCOC(=O)CCCCCCCCC(=O)OCC", "outcome": "inactive"}
{"compound": "O=C(O)C(F)(F)OC(F)(F)C(F)(F)OC(F)(F)C(F)(F)C(F)(F)C(F)(F)F", "AC50": "22.1 µM (active)", "outcome": "inactive"}
{"compound": "C=C(F)C(=O)OC(C(F)(F)F)C(F)(F)F", "outcome": "inactive"}
{"compound": "CC(=O)OCC=C(C)CCC=C(C)CCC=C(C)C", "AC50": "33.2 µM (active)"}
{"compound": "CCCCCCCCCC(=O)OCC", "outcome": "inactive"}
{"compound": "CC(C)(C)c1cccc(O)c1", "outcome": "inactive"}
{"compound": "CCC(=O)OCC=Cc1ccccc1", "outcome": "inactive"}
{"compound": "C=C(C)C(=O)OCCC(F)(F)C(F)(F)C(F)(F)C(F)(F)C(F)(F)C(F)(F)C(F)(F)C(F)(F)F", "outcome": "inactive"}
{"compound": "c1ccc2c(c1)-c1ccc3ccc4cccc5cc-2c1c3c45", "outcome": "inactive"}
{"compound": "CC1=CC(C)C(C=O)C(C)C1", "note": "(centres undefined) (tested in a mixture with another compound)", "outcome": "inactive"}
{"compound": "c1ccc(Sc2ccccc2)cc1", "outcome": "inactive"}
{"compound": "C=CC(=O)OCC(CO)(COC(=O)C=C)COC(=O)C=C", "AC50": "1.7 µM (active)"}
{"compound": "COc1ccccc1NC(=O)CC(C)=O", "outcome": "inactive"}
{"compound": "CC=CC(=O)C1=C(C)C=CCC1(C)C", "outcome": "inactive"}
{"compound": "O=S(=O)(O)C(F)(F)C(F)(F)OC(F)(F)C(F)(F)F", "outcome": "inactive"}
{"compound": "CC(=O)OC(C)(C)C1CC=C(C)CC1", "note": "(centres undefined)", "outcome": "inactive"}
{"compound": "O=C(O)C(F)(F)C(F)(F)C(F)(F)C(F)(F)C(F)(F)C(F)(F)C(F)(F)C(F)F", "AC50": "19.8 µM (active)", "outcome": "inactive"}
{"compound": "O=S1(=O)CC(Cl)(Cl)C(Cl)(Cl)C1", "AC50": "0.874 µM (active)"}
{"compound": "CCCCCCCCCCCCS", "outcome": "inactive"}
